Shown are actives, neighbours in structure and some others; about 20% of the full set was active somewhere.
Pf growth 96h: inhibits malaria parasite growth, 96 h; 6.9% of 320,000 active; P. falciparum luciferase reporter growth, 96 h; Potency, µM (series often up to 28.7 µM), hits mostly inhibitors
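Compounds incubated with erythrocytes infected by luciferase-expressing P. falciparum (2% hematocrit, 0.05% parasitemia final) for 96 hours, 37 C in 5% CO2. Growth inhibition scored as decreased luciferase luminescence.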
Pf growth 48h: P. falciparum growth inhibition at 48 hours (one generation); P. falciparum luciferase growth in erythrocytes, 48 h; Potency, µM (top dose mostly 28.7 µM), usual class: inhibitors; 5.9% of 310,000 active; AID 504832
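Luciferase-expressing P. falciparum in infected erythrocytes (2% hematocrit, 0.1% parasitemia final) in RPMI 1640/0.5% Albumax were exposed to compound for 48 hours at 37 C, 5% CO2; growth read as luminescence.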
Shiga toxin inh: blocks Shiga toxin action in Vero cells; Vero cells, Shiga toxin protein synthesis inhibition reporter; inhibition, % at 38.7 µM; 9.2% of 290,000 active; in the data active = inhibition mostly above about 28%, no sharp cut-off; inactive = mostly below about 43%
Cycloheximide cs: counter-screen hit for Shiga toxin inhibitors, cycloheximide; max response, %; 12% of 300,000 active; cell reporter, cycloheximide protein synthesis inhibition counterscreen; in the data active = max response mostly above about 13%, no sharp cut-off; inactive = mostly below about 14%; note: read at 38.3 µM for the half of the compounds with a filed dose
HCMV inh: blocks human cytomegalovirus replication. HFF cells, HCMV-luciferase reporter, 72 h; active compounds read low. activity change, negative = inhibition, % at 57.5 µM. 4.5% of 410,000 active. AID 1259415; in the data active = activity change below about -60%; inconclusive = no clear call, values can overlap the other calls; inactive = above about -39%
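Two-dose cell screen: HFF monolayers treated with compounds and infected with luciferase-expressing HCMV at 1 PFU/cell, 72 h at 37C, then lysed for luciferase measurement.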
Numbers stand for hits. Unless noted, calls come from the whole dose curve; as a rule, active = well fitted inhibition curve with a large enough effect; inconclusive = small, poorly fitted or top-dose-only effect, or another doubt; inactive = no such curve, though single readings can be large or run the other way.

`O=C1NCCCC1C(=O)Nc1cccc(C(F)(F)F)c1` (stereo not given) gave Pf growth 96h inactive, Pf growth 48h inactive, Shiga toxin inh inactive, Cycloheximide cs inactive and HCMV inh inactive.
Screening CCOc1cc(/C=N/Nc2nnc(C)n2N)ccc1O returned Pf growth 96h inactive, Pf growth 48h inconclusive, Shiga toxin inh 50, Cycloheximide cs 25 and HCMV inh inactive.
`CC(/C=C/C=C/c1ccccc1)=N/NC(=O)c1ccc2c(c1)OCCO2` gave Pf growth 96h inactive, Pf growth 48h inactive, Shiga toxin inh 63.0, Cycloheximide cs 31.2 and HCMV inh inactive.
Screening O=S1(=O)C[C@@H](N2CCN(CC3CC3)CC2)[C@H](COCc2ccccc2)N1 returned HCMV inh inactive.
CCOc1cccc(-c2c(C(=O)N/N=C(\C)c3cccs3)nnn2-c2nonc2N)c1 was read as Pf growth 96h inconclusive, Pf growth 48h inactive, Shiga toxin inh inactive, Cycloheximide cs inactive and HCMV inh inconclusive.
`CNC[C@@H](Cc1ccccc1)NC[C@@H](CC1CCCCC1)NCCCc1ccccc1` gave Pf growth 96h inconclusive, Pf growth 48h inconclusive, Shiga toxin inh inactive, Cycloheximide cs inactive and HCMV inh -101.
Screening c1ccc(C(Cc2nc(-c3ccccn3)no2)c2ccccc2)cc1 returned Pf growth 96h inconclusive, Pf growth 48h inconclusive, Shiga toxin inh 94, Cycloheximide cs 56 and HCMV inh inactive.
`COc1ccc(-c2cc(=O)c3ccc(F)cc3[nH]2)cc1` gave Shiga toxin inh inactive and Cycloheximide cs inactive.
`Cc1ccc(CNC(=O)c2cc(S(=O)(=O)N3CCCC(C)C3)cn2C)cc1` (stereo not given) gave HCMV inh inactive.
`Cc1c(C(=O)Nc2ccc(Cl)cc2)c2ccccn2c1C(=O)c1ccc(F)cc1` gave Pf growth 96h inconclusive, Shiga toxin inh inactive, Cycloheximide cs inactive and HCMV inh inactive.
`O=C(CN(C(=O)CCC(=O)Nc1ccccn1)c1ccc2c(c1)OCO2)NCc1ccc(F)cc1` gave Pf growth 96h inactive, Pf growth 48h inconclusive, Shiga toxin inh inactive, Cycloheximide cs inactive and HCMV inh inactive.
Cc1ccc(CCNC(=O)c2ccc(CNS(=O)(=O)c3ccc(F)cc3)cc2)cc1 was read as HCMV inh inactive.
Screening COc1ccc(OCC(=O)Nc2ccc(C)cc2)cc1 returned Pf growth 96h inactive, Pf growth 48h inactive, Shiga toxin inh 59.8, Cycloheximide cs 25.5 and HCMV inh -96.6.
For COc1ccc(OC)c(C(c2nnnn2C2CCCC2)N2CCN(c3ccccc3F)CC2)c1 (stereo not given) the results were Pf growth 96h inconclusive, Pf growth 48h 4.1µM, Shiga toxin inh inactive, Cycloheximide cs inactive and HCMV inh inactive.
CCN1CCN(c2ncnc3scc(-c4ccc(C)c(C)c4)c23)CC1 was read as Pf growth 96h inconclusive, Pf growth 48h inconclusive, Shiga toxin inh inactive, Cycloheximide cs inactive and HCMV inh -67.
COc1cc2c(cc1NC(=O)COC(=O)[C@@H](NS(=O)(=O)c1ccccc1)C(C)C)oc1ccccc12 was read as Pf growth 96h inactive, Pf growth 48h inactive, Shiga toxin inh 55.6, Cycloheximide cs 11.3 and HCMV inh inactive.
Screening COC(=O)N/N=C/C1=C[N+](=O)c2ccccc2[N+]1=O returned Pf growth 96h inconclusive and Pf growth 48h inactive.
Cc1c(C)c2c(c(C)c1O)CCC(C)(COc1ccc(CC3SC(=O)NC3=O)cc1)O2 (stereo not given) was read as Pf growth 96h 6.01µM, Pf growth 48h inconclusive, Shiga toxin inh inactive and Cycloheximide cs inactive.
COc1ccc(NC(=O)CN(C)CC(=O)NCc2ccc(C)cc2)cc1 was read as Pf growth 96h inactive, Pf growth 48h inactive and HCMV inh inactive.
COC(=O)c1ccccc1NC(=O)c1nc(S(=O)(=O)Cc2ccccc2)ncc1Cl was read as Pf growth 96h inconclusive, Pf growth 48h inactive, Shiga toxin inh inactive, Cycloheximide cs inactive and HCMV inh -110.
`Cc1cccc(C)c1OCc1cc(C(=O)N2CCC(c3ccccc3)CC2)no1` gave Pf growth 96h inconclusive, Pf growth 48h inactive, Shiga toxin inh 100, Cycloheximide cs 41 and HCMV inh inactive.
`CCCCc1cc(=O)oc2cc(OCC(=O)N3C[C@H]4C[C@@H](C3)c3cccc(=O)n3C4)ccc12` gave Pf growth 96h 8.3µM, Pf growth 48h inactive, Shiga toxin inh inactive, Cycloheximide cs inactive and HCMV inh inactive.
`CCCOc1cccc(C(=O)NC(=S)Nc2cccc(NC(=O)c3ccccc3Cl)c2)c1` gave Pf growth 96h 2.9µM, Pf growth 48h inactive, Shiga toxin inh inactive, Cycloheximide cs inactive and HCMV inh inconclusive.
For COc1ccc(/C=N/NC(=O)c2cc(-c3ccccc3OC)nc3ccccc23)cc1COC(C)=O the results were Pf growth 96h 1.85µM, Pf growth 48h 11.7µM, Shiga toxin inh inactive, Cycloheximide cs inactive and HCMV inh inactive.
For Cc1ccc2nc(-c3ccccc3)c(CC(=O)O)c(C(=O)O)c2c1 the results were Pf growth 96h inactive, Pf growth 48h inactive, Shiga toxin inh inactive, Cycloheximide cs inactive and HCMV inh inactive.
For CCOc1ccc(N2CC(NC(=O)Cc3ccccc3)CC2=O)cc1 (stereo not given) the results were HCMV inh inactive.
Screening CC(C)C#Cc1ccc2c(c1)O[C@@H](CN(C)S(=O)(=O)c1cn(C)cn1)[C@@H](C)CN([C@H](C)CO)S2(=O)=O returned HCMV inh inactive.
`COc1ccc(C(=O)Nc2ccc3ncccc3c2)cc1` gave Pf growth 96h inactive, Pf growth 48h inactive, Shiga toxin inh inactive, Cycloheximide cs inactive and HCMV inh inactive.
`CCCCOc1ccc(C(=O)NCC2(c3ccccc3)CCOCC2)cc1` gave Pf growth 96h 10µM, Pf growth 48h inconclusive, Shiga toxin inh inactive, Cycloheximide cs inactive and HCMV inh inactive.
`COc1ccc(C)cc1C(=O)CCC(=O)N1CCN(c2ccccc2F)CC1` gave Pf growth 96h inconclusive, Pf growth 48h inactive and HCMV inh inactive.
CCC(=O)Nc1nc(-c2ccc3c(c2)CC(C)N3S(C)(=O)=O)cs1 (stereo not given) was read as Pf growth 96h inactive, Pf growth 48h inactive, Shiga toxin inh inactive, Cycloheximide cs 26 and HCMV inh inactive.
Screening O=C(CCC1CCCN(C(=O)Cn2cnnn2)C1)NCc1ccc(F)c(F)c1 (stereo not given) returned Pf growth 96h inactive, Pf growth 48h inactive, Shiga toxin inh inactive, Cycloheximide cs inactive and HCMV inh inactive.
